These results are taken from the supplement of paper PMC6288085.

Where a name gives a salt, the structure may show the parent alone. ± gives the uncertainty stated by the source.

The test system of this assay is Caenorhabditis elegans N2. The assay is described as follows: food intake (mean delta OD600 / animal over 72 h) with 50 uM loxapine co-treatment (OD600 units per animal); higher = more food eaten (less suppression of loxapine-induced hyperphagia). The following applies: first compound 33 µM, loxapine concentration 50 µM. The method, then: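 C. elegans N2 adults (FUDR-sterilised, day 1) in 96-well plates fed gamma-irradiated bacteria. Each library drug (MedChemExpress FDA-approved library) at 33 uM was combined with loxapine at 50 uM. Food intake was measured as bacterial clearance: the change in OD600 from day 1 to 72 h, normalised per animal (mean over 14-21 wells of about 10-12 worms). Drugs flagged for bacterial lysis or sickness were excluded by the authors.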
Take `CC[C@H]1OC(=O)[C@H](C)[C@@H](O[C@H]2C[C@@](C)(OC)[C@@H](O)[C@H](C)O2)[C@H](C)[C@@H](O[C@@H]2O[C@H](C)C[C@H](N(C)C)[C@H]2O)[C@](C)(O)C[C@@H](C)[C@@H]2N[C@@H](COCCOC)O[C@H]([C@H]2C)[C@]1(C)O` [dirithromycin] + CN1CCN(C2=Nc3ccccc3Oc3ccc(Cl)cc32)CC1 [loxapine]: the food intake was found to be 0.0208 ± 0.0079. On to `CC(=O)NC(Cc1ccccc1)C(=O)O` (racemic) [N-acetyl DL-phenylalanine] + CN1CCN(C2=Nc3ccccc3Oc3ccc(Cl)cc32)CC1 [loxapine], for which the food intake is 0.0223 ± 0.0049. To `Cc1cc(C)c2c(c1)[C@@H](N(Cc1cc(C(F)(F)F)cc(C(F)(F)F)c1)c1nnn(C)n1)CCCN2C[C@H]1CC[C@H](C(=O)O)CC1` [Evacetrapib] + CN1CCN(C2=Nc3ccccc3Oc3ccc(Cl)cc32)CC1 [loxapine] belongs 0.0229 ± 0.0033; to `N=C(N)NC(=N)NCCc1ccccc1` [Phenformin (hydrochloride)] + CN1CCN(C2=Nc3ccccc3Oc3ccc(Cl)cc32)CC1 [loxapine], 0.0236 ± 0.0019; to `C=CCNC(N)=S` [allylthiourea] + CN1CCN(C2=Nc3ccccc3Oc3ccc(Cl)cc32)CC1 [loxapine], 0.0237 ± 0.003. Next, `CC(=O)C1C(=O)C=C(C)OC1=O` (stereo not given) [dehydroacetic acid] + CN1CCN(C2=Nc3ccccc3Oc3ccc(Cl)cc32)CC1 [loxapine]: 0.0214 ± 0.0043. Next, `Cc1ccc(C)c(OCCCC(C)(C)C(=O)O)c1` [Gemfibrozil] + CN1CCN(C2=Nc3ccccc3Oc3ccc(Cl)cc32)CC1 [loxapine]: 0.0247 ± 0.0069; `COc1cc(OC)c(C(=O)CCCN2CCCC2)c(OC)c1` [buflomedil (hydrochloride)] + CN1CCN(C2=Nc3ccccc3Oc3ccc(Cl)cc32)CC1 [loxapine]: 0.0222 ± 0.0028. On to `C1CCN2C[C@@H]3C[C@@H](CN4CCCC[C@@H]34)[C@H]2C1` [(-)-sparteine (sulfate pentahydrate)] + CN1CCN(C2=Nc3ccccc3Oc3ccc(Cl)cc32)CC1 [loxapine], for which the food intake worked out at 0.0235 ± 0.0013. Turning to `NC12CC3CC(CC(C3)C1)C2` [amantadine (hydrochloride)] + CN1CCN(C2=Nc3ccccc3Oc3ccc(Cl)cc32)CC1 [loxapine], the food intake is 0.0253 ± 0.003. `CO/N=C(\C(=O)N[C@@H]1C(=O)N2C(C(=O)O)=C(CSc3nc(=O)c(O)nn3C)CS[C@H]12)c1csc(N)n1` [ceftriaxone (sodium salt)] + CN1CCN(C2=Nc3ccccc3Oc3ccc(Cl)cc32)CC1 [loxapine]: the food intake was 0.0251 ± 0.0082. Next, `COc1ccc(C(=O)NCc2ccc(OCCN(C)C)cc2)cc1OC` [itopride (hydrochloride)] + CN1CCN(C2=Nc3ccccc3Oc3ccc(Cl)cc32)CC1 [loxapine]: 0.0294 ± 0.033. Next, `S=c1nc[nH]c2nc[nH]c12` [6-Mercaptopurine] + CN1CCN(C2=Nc3ccccc3Oc3ccc(Cl)cc32)CC1 [loxapine]: 0.0218 ± 0.0028; `Cc1cc(C)cc(OCC2CNC(=O)O2)c1` (stereo not given) [metaxalone] + CN1CCN(C2=Nc3ccccc3Oc3ccc(Cl)cc32)CC1 [loxapine]: 0.0236 ± 0.003. Next, `O=C(C1CCCCC1)N1CC(=O)N2CCc3ccccc3C2C1` (stereo not given) [praziquantel] + CN1CCN(C2=Nc3ccccc3Oc3ccc(Cl)cc32)CC1 [loxapine]: 0.0224 ± 0.0023; `Cc1cccc(C)c1OCC(=O)N[C@@H](Cc1ccccc1)[C@@H](O)C[C@H](Cc1ccccc1)NC(=O)[C@H](C(C)C)N1CCCNC1=O` [lopinavir] + CN1CCN(C2=Nc3ccccc3Oc3ccc(Cl)cc32)CC1 [loxapine]: 0.0209 ± 0.0084. Regarding `Clc1ccc(COC(Cn2ccnc2)c2ccc(Cl)cc2Cl)c(Cl)c1` (stereo not given) [miconazole (nitrate)] + CN1CCN(C2=Nc3ccccc3Oc3ccc(Cl)cc32)CC1 [loxapine], the food intake was 0.0169 ± 0.005.

With `Nc1nc2c(ncn2COC(CO)CO)c(=O)[nH]1` [ganciclovir] + CN1CCN(C2=Nc3ccccc3Oc3ccc(Cl)cc32)CC1 [loxapine], the food intake is 0.0236 ± 0.0019. `CC(C)NCC(O)COc1ccc(CCOCC2CC2)cc1` (stereo not given) [betaxolol] + CN1CCN(C2=Nc3ccccc3Oc3ccc(Cl)cc32)CC1 [loxapine]: the food intake amounted to 0.0265 ± 0.0022.

As for `O=C(O)CCCCCCCC(=O)O` [azelaic acid] + CN1CCN(C2=Nc3ccccc3Oc3ccc(Cl)cc32)CC1 [loxapine], the food intake is 0.0259 ± 0.018.

For `CC=CC(=O)N(CC)c1ccccc1C` [crotamiton] + CN1CCN(C2=Nc3ccccc3Oc3ccc(Cl)cc32)CC1 [loxapine], the food intake came to 0.0223 ± 0.002.

As to `COC(=O)Nc1nc2cc([S+]([O-])c3ccccc3)ccc2[nH]1` (stereo not given) [oxfendazole] + CN1CCN(C2=Nc3ccccc3Oc3ccc(Cl)cc32)CC1 [loxapine], the food intake was 0.0214 ± 0.0037. Consider `CC(C)C(=O)c1c(C(C)C)nn2ccccc12` [ibudilast] + CN1CCN(C2=Nc3ccccc3Oc3ccc(Cl)cc32)CC1 [loxapine], for which the food intake stood at 0.0243 ± 0.0046. Take `CC[C@@H](CO)NCCN[C@@H](CC)CO` [ethambutol (dihydrochloride)] + CN1CCN(C2=Nc3ccccc3Oc3ccc(Cl)cc32)CC1 [loxapine]: the food intake worked out at 0.024 ± 0.0019. To `CCOC(=O)C(C)(C)Oc1ccc(Cl)cc1` [clofibrate] + CN1CCN(C2=Nc3ccccc3Oc3ccc(Cl)cc32)CC1 [loxapine] belongs 0.0218 ± 0.0033.

`CN1CCCC(n2nc(Cc3ccc(Cl)cc3)c3ccccc3c2=O)CC1` (stereo not given) [azelastine (hydrochloride)] + CN1CCN(C2=Nc3ccccc3Oc3ccc(Cl)cc32)CC1 [loxapine]: the food intake amounted to 0.0226 ± 0.0035. Regarding `CN1C(=O)C[C@@H](C(=O)N[C@@H](Cc2c[nH]cn2)C(=O)N2CCC[C@H]2C(N)=O)NC1=O` [taltirelin] + CN1CCN(C2=Nc3ccccc3Oc3ccc(Cl)cc32)CC1 [loxapine], the food intake worked out at 0.022 ± 0.0034. To `CNC(=O)[C@H](Cc1c[nH]c2ccccc12)NC(=O)[C@@H](CC(=O)NO)CC(C)C` + CN1CCN(C2=Nc3ccccc3Oc3ccc(Cl)cc32)CC1 [loxapine] belongs 0.0195 ± 0.0054; to `NNC(=O)c1ccncc1` [isoniazid] + CN1CCN(C2=Nc3ccccc3Oc3ccc(Cl)cc32)CC1 [loxapine], 0.0217 ± 0.0032; to `CCc1nc(N)nc(N)c1-c1ccc(Cl)cc1` [pyrimethamine] + CN1CCN(C2=Nc3ccccc3Oc3ccc(Cl)cc32)CC1 [loxapine], 0.0221 ± 0.003. Next, `CCc1c2c(nc3ccc(OC(=O)N4CCC(N5CCCCC5)CC4)cc13)-c1cc3c(c(=O)n1C2)COC(=O)[C@]3(O)CC` [Irinotecan] + CN1CCN(C2=Nc3ccccc3Oc3ccc(Cl)cc32)CC1 [loxapine]: 0.022 ± 0.003.

With `CN(C)CCC=C1c2ccccc2C=Cc2ccccc21` [cyclobenzaprine (hydrochloride)] + CN1CCN(C2=Nc3ccccc3Oc3ccc(Cl)cc32)CC1 [loxapine], the food intake worked out at 0.0221 ± 0.0063. Next, `CC1=C(C)C(=O)C(C(CCCCCC(=O)O)c2ccccc2)=C(C)C1=O` (stereo not given) [seratrodast] + CN1CCN(C2=Nc3ccccc3Oc3ccc(Cl)cc32)CC1 [loxapine]: 0.0265 ± 0.0088; `Cc1cccc(-c2nn3c(c2-c2ccnc4ccc(C(N)=O)cc24)CCC3)n1` + CN1CCN(C2=Nc3ccccc3Oc3ccc(Cl)cc32)CC1 [loxapine]: 0.0252 ± 0.0052; `CCOC(=O)c1c(CSc2ccccc2)n(C)c2cc(Br)c(O)c(CN(C)C)c12` [arbidol (hydrochloride)] + CN1CCN(C2=Nc3ccccc3Oc3ccc(Cl)cc32)CC1 [loxapine]: 0.0227 ± 0.0057. Next, `CCOC(=O)/C=C(C)/C=C/C=C(C)/C=C/c1c(C)cc(OC)c(C)c1C` [etretinate] + CN1CCN(C2=Nc3ccccc3Oc3ccc(Cl)cc32)CC1 [loxapine]: 0.0213 ± 0.0039; `CC(CCc1ccccc1)NCC(O)c1ccc(O)c(C(N)=O)c1` (stereo not given) [labetalol (hydrochloride)] + CN1CCN(C2=Nc3ccccc3Oc3ccc(Cl)cc32)CC1 [loxapine]: 0.0213 ± 0.0075; `CN1C(C(=O)Nc2ccccn2)=C(O)c2ccccc2S1(=O)=O` [piroxicam] + CN1CCN(C2=Nc3ccccc3Oc3ccc(Cl)cc32)CC1 [loxapine]: 0.0225 ± 0.0032.

As for `O=C([O-])c1ccccc1O.[Na+]` [sodium salicylate] + CN1CCN(C2=Nc3ccccc3Oc3ccc(Cl)cc32)CC1 [loxapine], the food intake was determined as 0.0224 ± 0.0057. Next, `CCOCC(O)COc1ccc(NC(=O)CC[S+](C)C)cc1` (stereo not given) [Suplatast (tosilate)] + CN1CCN(C2=Nc3ccccc3Oc3ccc(Cl)cc32)CC1 [loxapine]: 0.0232 ± 0.0036.
